# Data taken from PubChem BioAssay (NCATS).
# Records with an inconclusive call do not appear. A call without a number means that no potency is given here. For some of these results: Results with a measured potency or affinity are listed apart. The source made the active and inactive calls. Unless noted, no rule for the calls is given here.
# Columns and labels:
# [1] = Ebola virus entry assay, green fluorescence channel
# [2] = Ebola virus entry assay, blue channel fluorescence
# [3] = Ebola virus entry assay, ratio channel
# [4] = Ebola virus entry assay, green channel fluorescence
# [5] = Ebola virus entry assay, reporter ratio channel; Channel type: primary
# [6] = Ebola virus entry assay, blue channel (ratio component)
# [7] = qHTS assay for measurement of the activity of small molecule inhibitors on Zika virus induced Caspase-3 activity in human iPSC derived neural progenitor cells (hNPCs) (AID 1224857; active = well fitted curve in the direction sought with a large enough effect; an effect the other way counts as inactive or inconclusive; also: nearly all actives have a fitted effect of over 65% in size); conditions: hNPCs ZIKV-induced caspase-3/7, Caspase-Glo luminescence, 6 h; series mostly up to 45.7 µM
# How it was run: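 Human iPSC-derived neural progenitor cells pretreated 1 hr with compounds, then infected with Zika virus (2 FFU/cell) for 6 hours at 37 C. Caspase-3/7 measured by Caspase-Glo luminescence; % inhibition calculated from induction scaled to uninfected (0%) and infected (100%) wells.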
# [8] = qHTS assay for cell viability of HEK293 cells (AID 743288; active = well fitted curve in the direction sought with a large enough effect; an effect the other way counts as inactive or inconclusive; also: nearly all actives have a fitted effect of over 50% in size); conditions: ATP luminescence (CellTiter-Glo), 18 h; max response: stronger effect = lower value
# How it was run: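 The Tox21 protocol used parental HEK293 cells treated for 18 h at 37 C with compounds delivered by pintool; ATP-coupled luminescence after 30 min at room temperature gave viability.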
# [9] = qHTS assay for cell viability of the p53RE-bla HCT-116 cell line (AID 743292; active = well fitted curve in the direction sought with a large enough effect; an effect the other way counts as inactive or inconclusive; also: nearly all actives have a fitted effect of over 55% in size); conditions: p53RE-bla HCT-116 viability, ATP luminescence, 16 h; series mostly up to 95 µM
# How it was run: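 Compound-exposed HCT-116 (p53RE-bla) cells, 4,000 per well, were kept 16 h at 37 C following a 5 h preincubation. Cell number was estimated from total ATP by CellTiter-Glo luminescence read after 30 min at room temperature.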
# [10] = qHTS profiling of the MIPE4 collection as inhibitors of Plasmodium falciparum (3D7) proliferation (AID 743344); conditions: P. falciparum 3D7 in erythrocytes, SYBR Green DNA fluorescence, 72 h; at 28.5 µM (top of the series)
# How it was run: (§1)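 Erythrocytes infected with P. falciparum (0.3% parasitemia, 2.5% hematocrit) incubated with compounds 72 h at 37 C, 5% CO2. Lysis with saponin/Triton buffer containing SYBR Green I, overnight at room temperature in the dark; DNA fluorescence (485/535 nm) normalised to 0.29 uM artemisinin and DMSO.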
# [11] = qHTS profiling of the MIPE4 collection as inhibitors of Plasmodium falciparum (DD2) proliferation (Rep 2) (AID 743346); conditions: P. falciparum Dd2 in erythrocytes, SYBR Green DNA, 72 h; at 28.5 µM (top of the series)
# How it was run: as §1
# [12] = qHTS profiling of the MIPE4 collection as inhibitors of Plasmodium falciparum (DD2) proliferation (AID 743345); conditions: P. falciparum Dd2 in erythrocytes, SYBR Green DNA, 72 h; at 28.5 µM (top of the series)
# How it was run: as §1
# [13] = qHTS profiling of the MIPE4 collection as inhibitors of Plasmodium falciparum (HB3) proliferation (AID 743347); conditions: P. falciparum HB3 in erythrocytes, SYBR Green DNA, 72 h; at 28.5 µM (top of the series)
# How it was run: as §1
smiles,measurement,setting,value
CC(CC(C(N)=O)(c1ccccc1)c1ccccc1)N(C)C (configuration not stated),efficacy,[1],13% (inactive)
same,outcome,[2],inactive
same,outcome,[3],inactive
same,outcome,[4],inactive
same,outcome,[5],inactive
same,outcome,[6],inactive
same,Potency,[7],inactive
CCNc1nc(Cl)nc(NCC)n1,max response,[8],-8% (inactive)
same,outcome,[9],inactive
same,efficacy,[1],16.6% (inactive)
same,outcome,[2],inactive
same,outcome,[3],inactive
same,outcome,[4],inactive
same,outcome,[5],inactive
same,outcome,[6],inactive
same,Potency,[7],inactive
O=c1[nH]c2cc(Cl)ccc2n1C1CCNCC1,efficacy,[1],11.1% (inactive)
same,outcome,[2],inactive
same,outcome,[3],inactive
same,outcome,[4],inactive
same,outcome,[5],inactive
same,outcome,[6],inactive
same,Potency,[7],inactive
CNC(C)Cc1ccccc1OC (configuration not stated),efficacy,[1],-13.2% (inactive)
same,outcome,[2],inactive
same,outcome,[3],inactive
same,outcome,[4],inactive
same,outcome,[5],inactive
same,outcome,[6],inactive
same,Potency,[7],inactive
CC1Sc2c(C(=O)O)c(=O)c3cc(F)c(N4CCNCC4)cc3n21 (configuration not stated),efficacy,[1],10.3% (inactive)
same,outcome,[2],inactive
same,outcome,[3],inactive
same,outcome,[4],inactive
same,outcome,[5],inactive
same,outcome,[6],inactive
same,Potency,[7],inactive
C[C@]12CC[C@H]3[C@@H](CC=C4C[C@@H](O)CC[C@@]43C)[C@@H]1CC[C@@H]2O,efficacy,[1],-35.9% (inactive)
same,outcome,[2],inactive
same,outcome,[3],inactive
same,outcome,[4],inactive
same,outcome,[5],inactive
same,outcome,[6],inactive
same,Potency,[7],inactive
O=C(O)CCCCCCNC1c2ccccc2CCc2ccccc21,efficacy,[1],26.2% (inactive)
same,outcome,[2],inactive
same,outcome,[3],inactive
same,outcome,[4],inactive
same,outcome,[5],inactive
same,outcome,[6],inactive
same,Potency,[7],inactive
NCc1cccnc1,efficacy,[1],-20.3% (inactive)
same,outcome,[2],inactive
same,outcome,[3],inactive
same,outcome,[4],inactive
same,outcome,[5],inactive
same,outcome,[6],inactive
same,Potency,[7],inactive
CC1=C2[C@H]3OC(=O)[C@@H](C)[C@@H]3CC[C@@]2(C)C=CC1=O,efficacy,[1],18.3% (inactive)
same,outcome,[2],inactive
same,outcome,[3],inactive
same,outcome,[4],inactive
same,outcome,[5],inactive
same,outcome,[6],inactive
same,Potency,[7],inactive
O=C(O)Cc1ccccc1,efficacy,[1],-19.3% (inactive)
same,outcome,[2],inactive
same,outcome,[3],inactive
same,outcome,[4],inactive
same,outcome,[5],inactive
same,outcome,[6],inactive
same,Potency,[7],inactive
CCOC(=O)NC(C)(C)Cc1ccc(Cl)cc1,efficacy,[1],-26.2% (inactive)
same,outcome,[2],inactive
same,outcome,[3],inactive
same,outcome,[4],inactive
same,outcome,[5],inactive
same,outcome,[6],inactive
same,Potency,[7],inactive
CCCCc1ccc2nc(NC(=O)OC)[nH]c2c1,efficacy,[1],19% (inactive)
same,AC50,[2],15.8 µM (active)
same,outcome,[3],inactive
same,outcome,[5],inactive
COc1ccc2cc1Oc1ccc(cc1)C[C@H]1c3c(cc4c(c3Oc3cc5c(cc3OC)CCN(C)[C@@H]5C2)OCO4)CCN1C,efficacy,[1],73.2% (inactive)
same,AC50,[2],1.12 µM (active)
same,AC50,[3],1.12 µM (active)
same,AC50,[5],1.12 µM (active)
CN1C(=O)CN=C(c2ccccc2)c2cc(Cl)ccc21,efficacy,[1],-37.3% (inactive)
same,AC50,[2],25.1 µM (active)
same,outcome,[3],inactive
same,outcome,[4],inactive
same,AC50,[5],35.5 µM (active)
same,Potency,[7],inactive
CNC(=O)NC(O)C(Cl)(Cl)Cl (configuration not stated),efficacy,[1],-36.8% (inactive)
same,outcome,[2],inactive
same,outcome,[3],inactive
same,outcome,[4],inactive
same,outcome,[5],inactive
same,Potency,[7],inactive
CCN(CC)CCOC(=O)C(c1ccccc1)c1ccccc1,efficacy,[1],39% (inactive)
same,AC50,[2],20 µM (active)
same,outcome,[3],inactive
same,AC50,[5],39.8 µM (active)
CC[C@]1(O)CC[C@H]2[C@@H]3CCC4=CCCC[C@@H]4[C@H]3CC[C@@]21C,efficacy,[1],22.6% (inactive)
same,AC50,[2],17.8 µM (active)
same,AC50,[3],15.8 µM (active)
same,outcome,[4],inactive
same,AC50,[5],15.8 µM (active)
same,Potency,[7],inactive
CC(C)=CCN1CC[C@@]2(C)c3cc(O)ccc3C[C@@H]1[C@@H]2C,efficacy,[1],36% (inactive)
same,AC50,[2],31.6 µM (active)
same,AC50,[3],31.6 µM (active)
same,outcome,[4],inactive
same,AC50,[5],31.6 µM (active)
same,Potency,[7],inactive
CCN(CC)CCOC(=O)C(c1ccccc1)C1CCCCC1 (configuration not stated),efficacy,[1],-237% (inactive)
same,AC50,[2],2.82 µM (active)
same,AC50,[3],1.58 µM (active)
same,AC50,[5],1.58 µM (active)
Sc1ccccc1Cl,efficacy,[1],41.3% (inactive)
same,outcome,[2],inactive
same,outcome,[3],inactive
same,outcome,[4],inactive
same,outcome,[5],inactive
same,Potency,[7],inactive
NC(=O)Cc1cccc(C(=O)c2ccccc2)c1N,"parasite growth, % of DMSO control",[10],102%
same,"parasite growth, % of control (lower = inhibition)",[11],114%
same,efficacy,[1],18% (inactive)
same,outcome,[2],inactive
same,outcome,[3],inactive
same,outcome,[4],inactive
same,outcome,[5],inactive
same,outcome,[6],inactive
Nc1ccc(Cl)cc1C(=O)c1ccccc1F,efficacy,[1],-39% (inactive)
same,AC50,[2],31.6 µM (active)
same,outcome,[3],inactive
same,outcome,[4],inactive
same,AC50,[5],31.6 µM (active)
same,Potency,[7],inactive
CC(C)(C)OC(=O)c1ncn2c1[C@@H]1CCCN1C(=O)c1c(Br)cccc1-2,efficacy,[1],19.6% (inactive)
same,outcome,[2],inactive
same,outcome,[3],inactive
same,outcome,[4],inactive
same,outcome,[5],inactive
same,Potency,[7],inactive
COc1ccc2c3c1O[C@H]1[C@@H](O)C=C[C@H]4[C@@H](C2)N(C)CC[C@@]341,efficacy,[1],44% (inactive)
same,AC50,[2],28.2 µM (active)
same,outcome,[3],inactive
same,outcome,[4],inactive
same,AC50,[5],31.6 µM (active)
same,Potency,[7],inactive
CN(C)CCc1c[nH]c2ccccc12,efficacy,[1],-12.4% (inactive)
same,AC50,[2],35.5 µM (active)
same,outcome,[3],inactive
same,outcome,[4],inactive
same,outcome,[5],inactive
same,Potency,[7],inactive
CCOC(=O)Nc1ccc(NCc2ccc(F)cc2)nc1N,"parasite growth, % of DMSO control",[10],40.6%
same,"parasite growth remaining, % of DMSO control (lower = more inhibition)",[12],90%
same,"parasite growth, % of control (lower = inhibition)",[11],84.5%
same,"growth, % of control",[13],82.7%
same,efficacy,[1],25.7% (inactive)
same,outcome,[2],inactive
same,outcome,[3],inactive
same,outcome,[4],inactive
same,outcome,[5],inactive
COc1cc(CC(C)N)cc2c1OCO2 (configuration not stated),efficacy,[1],23.1% (inactive)
same,AC50,[2],35.5 µM (active)
same,outcome,[3],inactive
same,outcome,[4],inactive
same,AC50,[5],35.5 µM (active)
same,Potency,[7],inactive
